# Measured values from PubChem BioAssay (NCATS).
# Results filed as inconclusive are left out. Calls of active or inactive are those of the source. Calls follow the shape of the dose curve; as a rule, active = well fitted cell-killing curve with a large enough effect; inconclusive = small, poorly fitted or top-dose-only effect, or effect the other way; inactive = no such curve, though single readings can be large or run the other way.
# Experiment: Quantitative High-Throughput drug screen in 47 multiple myeloma cell lines against the NCATS MIPE library collection: MM1S_ATCC cell viability assay (AID 1918980); also: nearly all actives have a fitted effect of over 45% in size;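 as to viability (% of control): 100% = wells with DMSO only and 0% = wells with media only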
# Details: MM1S myeloma viability, CellTiter-Glo ATP luminescence, 48 h; series mostly up to 45.8 µM; viability (% of control): at the top concentration
# Method in brief: (§1)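 Readout: median RLU from CellTiter-Glo after 5 min at room temperature. Preceding step was 48 h drug treatment of 500 cells/well at 37 °C, 5% CO2, with DMSO-only and media-only control wells.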
# Potency is read from the fitted curve at half-maximal effect.
SMILES,viability (% of control),Potency
CCCC[N+]1(C)[C@H]2CC(OC(=O)[C@H](CO)c3ccccc3)C[C@H]1[C@H]1O[C@H]12 (stereo partly drawn),136% (inactive),–
CC1(N2CCC(n3c([C@@H]4CCCNC4)nc4ccccc43)CC2)CCCCCCC1,–,4690 nM (active)
O=c1[nH]c2ccccc2n1C1CCN(Cc2ccc(-c3[nH]c4cc5ncnc5cc4nc3-c3ccccc3)cc2)CC1,–,18700 nM (active)
C[C@@H]1[C@H](O)[C@@H](C)C=CC=CCCC=CC=CC=CC=C[C@H](O[C@H]2O[C@@H](C)[C@H](O)[C@@H](N)[C@@H]2O)CC2O[C@](O)(C[C@@H](O)[C@H](O)CC[C@@H](O)C[C@@H](O)C[C@@H](O)CC(=O)O[C@H]1C)C[C@H](O)[C@H]2C(=O)O,129% (inactive),–
CC(=Cc1csc(C)n1)[C@@H]1C[C@H]2O[C@@H]2CCC[C@H](C)[C@@H](O)[C@@H](C)C(=O)C(C)(C)[C@@H](O)CC(=O)O1,61.6% (inactive),–
Clc1ccccc1C(c1ccccc1)(c1ccccc1)n1cccn1,–,469 nM (active)
C[C@@H]1CC[C@H]2[C@@H](C)C(=O)O[C@@H]3O[C@@]4(C)CC[C@H]1[C@]32OO4,–,296 nM (active)
Cc1[nH]nc2ccc(-c3cncc(OC[C@@H](N)Cc4c[nH]c5ccccc45)c3)cc12,–,833 nM (active)
O=C(Oc1ccc([N+](=O)[O-])cc1)N1CCN(Cc2cccc(Oc3ccccc3)c2)CC1,–,11800 nM (active)
C[C@@H]1O[C@@H](O[C@@H]2C=C3CC[C@@H]4[C@@H](CC[C@]5(C)[C@H](c6ccc(=O)oc6)CC[C@@]45O)[C@@]3(C)CC2)[C@H](O)[C@H](O)[C@H]1O,–,29.6 nM (active)
CC[C@@]1(O)C(=O)OCc2c1cc1n(c2=O)Cc2cc3ccccc3nc2-1,–,23.5 nM (active)
NC1=NC(=O)N2CC12 (stereo not drawn),113% (inactive),–
C[C@]12Cc3cn[nH]c3C[C@@H]1CC[C@@H]1[C@H]2CC[C@@]2(C)[C@H]1CC[C@]2(C)O,130% (inactive),–
CC1=C(O)C(=O)C=C2C1=CC=C1[C@@]2(C)CC[C@@]2(C)[C@@H]3C[C@](C)(C(=O)O)CC[C@]3(C)CC[C@]12C,–,662 nM (active)
CC=C(C)C(=O)O[C@H]1C(C)=C2[C@@H]3OC(=O)[C@@](C)(O)[C@@]3(O)[C@@H](OC(=O)CCC)C[C@](C)(OC(C)=O)[C@@H]2[C@@H]1OC(=O)CCCCCCC,–,18.7 nM (active)
COCC1(CO)C(=O)C2CCN1CC2 (stereo not drawn),–,264 nM (active)
CN1CCN(c2ccc([N+](=O)[O-])c3no[n+]([O-])c23)CC1,–,23500 nM (active)
O=C(N[C@@H](COc1ccc2[nH]c(=O)[nH]c2c1)c1ccccc1)c1cccn(Cc2ccc(F)c(F)c2)c1=O,–,16600 nM (active)
COc1cc([C@@H]2c3cc4c(cc3[C@@H](O)C3COC(=O)C32)OCO4)cc(OC)c1O (stereo partly drawn),–,187 nM (active)
C#CC1(O)CCC2C3CCC4=CC(=O)CCC4(C)C3CCC21C (stereo not drawn),105% (inactive),–
C[C@]12COC(=O)C[C@@H]1CC[C@@H]1[C@H]2CC[C@@]2(C)[C@H]1CC[C@]2(C)O,110% (inactive),–
C#C[C@]1(O)C=C[C@@H]2[C@@H]3CCC4=CC(=O)CC[C@@H]4[C@H]3CC[C@@]21CC,102% (inactive),–
CSCC[C@@H](NC(=O)[C@@H](Cc1ccccc1)NC(=O)CNC(=O)CNC(=O)[C@@H](N)Cc1ccc(O)cc1)C(=O)O,96.9% (inactive),–
CCc1c(C(=O)C(N)=O)c2c(OCC(=O)O)cccc2n1Cc1ccccc1,122% (inactive),–
C=C[C@@H]1CN2CCC1C[C@H]2[C@H](O)c1ccnc2ccccc12 (stereo partly drawn),–,18700 nM (active)
CCN1CCN(C(=O)Cc2ccc(Nc3ncc(F)c(Nc4ccc(C(=O)Nc5ccccc5Cl)cc4)n3)cc2)CC1,–,5900 nM (active)
COc1ccc2c(c1)CN(C)CC2c1ccc(Cl)c(Cl)c1 (stereo not drawn),–,83.3 nM (active)

# Experiment: Quantitative High-Throughput drug screen in 47 multiple myeloma cell lines against the NCATS MIPE library collection: MM1R_ATCC cell viability assay (AID 1918981); also: nearly all actives have a fitted effect of over 35% in size
# Details: MM1R multiple myeloma cells, CellTiter-Glo viability, 48 h; series mostly up to 45.8 µM; viability (% of control): at the top concentration
# Method in brief: as §1
SMILES,viability (% of control),Potency
CCCC[N+]1(C)[C@H]2CC(OC(=O)[C@H](CO)c3ccccc3)C[C@H]1[C@H]1O[C@H]12 (stereo partly drawn),109% (inactive),–
CCOC(=O)c1cncn1[C@H](C)c1ccccc1,114% (inactive),–
N#C[C@H](O[C@@H]1O[C@H](CO[C@@H]2O[C@H](CO)[C@H](O)[C@H](O)[C@H]2O)[C@H](O)[C@H](O)[C@H]1O)c1ccccc1,–,29600 nM (active)
CC1(N2CCC(n3c([C@@H]4CCCNC4)nc4ccccc43)CC2)CCCCCCC1,–,14800 nM (active)
O=c1[nH]c2ccccc2n1C1CCN(Cc2ccc(-c3[nH]c4cc5ncnc5cc4nc3-c3ccccc3)cc2)CC1,–,16600 nM (active)
CC(C)N(CCNC(=O)CN1CCCC1=O)C(C)C,120% (inactive),–
C[C@@H]1[C@H](O)[C@@H](C)C=CC=CCCC=CC=CC=CC=C[C@H](O[C@H]2O[C@@H](C)[C@H](O)[C@@H](N)[C@@H]2O)CC2O[C@](O)(C[C@@H](O)[C@H](O)CC[C@@H](O)C[C@@H](O)C[C@@H](O)CC(=O)O[C@H]1C)C[C@H](O)[C@H]2C(=O)O,107% (inactive),–
CN[C@@H]1Cc2cccc3[nH]c(=O)n(c23)C1,92.6% (inactive),–
CC(=Cc1csc(C)n1)[C@@H]1C[C@H]2O[C@@H]2CCC[C@H](C)[C@@H](O)[C@@H](C)C(=O)C(C)(C)[C@@H](O)CC(=O)O1,62.9% (inactive),–
Clc1ccccc1C(c1ccccc1)(c1ccccc1)n1cccn1,–,23500 nM (active)
C[C@@H]1CC[C@H]2[C@@H](C)C(=O)O[C@@H]3O[C@@]4(C)CC[C@H]1[C@]32OO4,82.9% (inactive),–
Cc1[nH]nc2ccc(-c3cncc(OC[C@@H](N)Cc4c[nH]c5ccccc45)c3)cc12,–,1480 nM (active)
O=C(Oc1ccc([N+](=O)[O-])cc1)N1CCN(Cc2cccc(Oc3ccccc3)c2)CC1,108% (inactive),–
C[C@@H]1O[C@@H](O[C@@H]2C=C3CC[C@@H]4[C@@H](CC[C@]5(C)[C@H](c6ccc(=O)oc6)CC[C@@]45O)[C@@]3(C)CC2)[C@H](O)[C@H](O)[C@H]1O,–,26.4 nM (active)
CC[C@@]1(O)C(=O)OCc2c1cc1n(c2=O)Cc2cc3ccccc3nc2-1,–,26.4 nM (active)
NC1=NC(=O)N2CC12 (stereo not drawn),127% (inactive),–

SMILES,viability (% of control),Potency
CC1=C(O)C(=O)C=C2C1=CC=C1[C@@]2(C)CC[C@@]2(C)[C@@H]3C[C@](C)(C(=O)O)CC[C@]3(C)CC[C@]12C,–,469 nM (active)
CC=C(C)C(=O)O[C@H]1C(C)=C2[C@@H]3OC(=O)[C@@](C)(O)[C@@]3(O)[C@@H](OC(=O)CCC)C[C@](C)(OC(C)=O)[C@@H]2[C@@H]1OC(=O)CCCCCCC,–,16.6 nM (active)
COCC1(CO)C(=O)C2CCN1CC2 (stereo not drawn),–,469 nM (active)
CN1CCN(c2ccc([N+](=O)[O-])c3no[n+]([O-])c23)CC1,–,20900 nM (active)
COc1cc([C@@H]2c3cc4c(cc3[C@@H](O)C3COC(=O)C32)OCO4)cc(OC)c1O (stereo partly drawn),–,83.3 nM (active)
COc1ccc2c(c1)[C@]13CCCCC1C(C2)N(C)CC3 (stereo partly drawn),102% (inactive),–
CC(N[C@H]1C[C@H]1c1ccccc1)c1ccc2c(c1)OCCO2 (stereo partly drawn),124% (inactive),–
C#CC1(O)CCC2C3CCC4=CC(=O)CCC4(C)C3CCC21C (stereo not drawn),88.1% (inactive),–
C[C@]12COC(=O)C[C@@H]1CC[C@@H]1[C@H]2CC[C@@]2(C)[C@H]1CC[C@]2(C)O,118% (inactive),–
CCOP(=O)(OCC)C(C)NC(=O)N(CCCl)N=O (stereo not drawn),122% (inactive),–
CCC(=O)OC1CCC2C3CCC4=CC(=O)CC[C@@]4(C)C3CC[C@]12C (stereo partly drawn),123% (inactive),–
CCc1c(C(=O)C(N)=O)c2c(OCC(=O)O)cccc2n1Cc1ccccc1,108% (inactive),–
C=C[C@@H]1CN2CCC1C[C@H]2[C@H](O)c1ccnc2ccccc12 (stereo partly drawn),–,26400 nM (active)
CCN1CCN(C(=O)Cc2ccc(Nc3ncc(F)c(Nc4ccc(C(=O)Nc5ccccc5Cl)cc4)n3)cc2)CC1,–,5900 nM (active)
O=C(O)CNC(=O)c1c(O)c2ccccc2n(Cc2ccccc2)c1=O,113% (inactive),–
